Compounds with a hit are over-represented: about 3.1% of the library has one in this group of screens.
MBD2 DNA inh: blocks human MBD2 binding to methylated DNA; AID 686964; TR-FRET, MBD2 binding to methylated oligonucleotide; inhibition, % at 4.4 µM; 370,000 tested, 0.31% active; in the data active means inhibition above about 13%
Target sequence (Q9UBB5 whole entry, looked up): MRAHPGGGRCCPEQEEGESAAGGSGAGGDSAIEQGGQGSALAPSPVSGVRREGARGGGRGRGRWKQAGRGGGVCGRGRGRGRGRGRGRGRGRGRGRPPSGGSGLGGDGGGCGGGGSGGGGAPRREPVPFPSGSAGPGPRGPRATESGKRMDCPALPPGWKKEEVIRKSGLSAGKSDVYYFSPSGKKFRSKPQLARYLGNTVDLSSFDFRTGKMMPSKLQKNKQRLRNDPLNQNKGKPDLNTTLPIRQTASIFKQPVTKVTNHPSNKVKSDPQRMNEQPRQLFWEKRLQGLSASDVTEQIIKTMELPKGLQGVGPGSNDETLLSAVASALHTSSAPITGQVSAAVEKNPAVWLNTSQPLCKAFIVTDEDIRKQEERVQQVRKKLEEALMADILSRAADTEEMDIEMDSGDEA
UHRF1 binding: human UHRF1 methylated DNA binding inhibitors; Q96T88; UHRF1 binding to methylated oligo, TR-FRET; inhibition, % at 4.4 µM; 370,000 tested, 0.75% active; AID 687016; in the data active means inhibition above about 21%;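 further: UHRF1 SRA domain binding a hemimethylated CpG hairpin DNA probe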
LEDGF integ inh: blocks HIV-1 LEDGF/p75-dependent DNA integration; 370,000 tested, 0.64% active; inhibition, % at 3.7 µM; AID 743269; TR-FRET IN-LEDGF/p75 DNA integration, Eu/Cy5;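 active means inhibition above the screen-wide mean plus 3 SD, cut at about 13% in these data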;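 further: signal is the Cy5 over europium emission ratio at 671 and 618 nm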
Rin1 Abl inh: human Rin1-Abl interaction inhibition; P00519+Q13671; TR-FRET Rin1/Abl binding, biochemical; inhibition, % at 7.35 µM; 360,000 tested, 0.4% active; AID 588664; in the data active means inhibition above about 5%, passing the limit was not always enough
KLK7 zymogen act: proKLK7 (human) activation, primary screen. P49862. purified proKLK7, EDANS-DABCYL substrate fluorescence; 100% is mature enzyme control, 0% vehicle. activation, % at 7 µM. 370,000 tested, 0.9% active. AID 652039;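 active means activation above the mean of all tested compounds plus 3 SD, computed per campaign excluding outliers beyond control limits, cut at about 13% in these data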
Target sequence (P49862 whole entry, looked up): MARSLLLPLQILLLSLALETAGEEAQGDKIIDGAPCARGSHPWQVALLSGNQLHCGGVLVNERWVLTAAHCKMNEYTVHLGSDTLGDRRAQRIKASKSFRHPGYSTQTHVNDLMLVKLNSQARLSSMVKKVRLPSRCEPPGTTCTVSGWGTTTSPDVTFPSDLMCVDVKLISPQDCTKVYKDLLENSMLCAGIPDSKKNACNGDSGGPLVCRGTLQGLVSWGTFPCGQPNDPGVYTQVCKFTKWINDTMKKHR
Neddylation inh: cullin neddylation inhibition; TR-FRET cullin neddylation, biochemical; calls only at 25 µM; 360,000 tested, 0.58% active; AID 651699; in the data active means inhibition above about 36%
Neddyl inh conf: confirmation of human cullin neddylation inhibitors. shares compounds with Neddylation inh. TR-FRET cullin neddylation biochemical assay. calls only at 25 µM. 1,800 tested, 13% active. AID 652217; in the data active means inhibition above about 40%;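 further: neddylation substrate is the cullin 1 ring ligase complex with SKP2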
Each line names hits and unclear results; the compound was inactive in the other large screens (follow-up assays come after a bar, where shown).

CCCc1cc(-n2cnc3ccccc32)n2c(nc3ccccc32)c1C#N	Neddylation inh active | Neddyl inh conf inactive
O=C(O)CNS(=O)(=O)c1ccc2[nH]c(=O)c(=O)[nH]c2c1	Neddylation inh active | Neddyl inh conf inactive
CCCCCC(=O)N1CCCC1	none
CN(C)c1ccc2c(c1)OC(N)=C(C#N)C2c1cccc(F)c1 (stereo not drawn)	none (no result: MBD2 DNA inh, UHRF1 binding, LEDGF integ inh, KLK7 zymogen act)
Cc1csc2ncc(C(=O)NCCC(c3ccccc3)c3ccccc3)c(=O)n12	none
COc1c(Cl)cc(C(=O)NN)cc1Cl	none
COc1ccc2c(c1)O/C(=C\c1ccccc1C)C2=O	none
CCN(CC)c1ccc2cc(NC(=O)CCC(=O)O)c(=O)oc2c1	KLK7 zymogen act 78 (not shown: Neddylation inh)
Cc1cccc(NC2SC(=O)N(CC(=O)O)C2=O)c1 (stereo not drawn)	none
CN(C)c1ccc(C(CNC(=O)COc2ccc(Cl)cc2)N2CCCC2)cc1 (stereo not drawn)	none
COC(=O)c1ccc(COc2ccc(C)c(C)c2)o1	none
CCN(CC)CCn1c(SCC(=O)Nc2cccc(OC)c2)nc2c(sc3ccccc32)c1=O	none
OC(c1ccccc1)(c1ccccc1)C1CCN(CCCNc2cccc(Br)c2)CC1	none (no result: Rin1 Abl inh, Neddylation inh)
Cc1cc2n(n1)C(c1ccc3c(c1)OCO3)Nc1ccccc1-2 (stereo not drawn)	Neddylation inh active | Neddyl inh conf inactive
COC(=O)C[C@@H]1CC[C@H]2[C@H](COc3ccc(NC(=O)Nc4ccc(C#N)cc4)cc3C(=O)N2C)O1	none (no result: Rin1 Abl inh, Neddylation inh)
COc1cc(/C=C/c2nnc3c4ccccc4ncn23)cc(OC)c1OC	Neddylation inh active | Neddyl inh conf inactive
CN(CC(=O)Nc1cccc(F)c1)C(=O)c1cc(-c2ccco2)nc2ccccc12	Neddylation inh active
CCC1CCCCN1CCCNC(=O)c1cc2c(=O)[nH]c3ccccc3c2n1C (stereo not drawn)	Neddylation inh active | Neddyl inh conf inactive
CCO[C@H]1c2c(ccc3ccc(=O)oc23)OC(C)(C)[C@H]1O	Neddylation inh active | Neddyl inh conf inactive
N#C/C(=C/c1ccc(N2CCCCC2)o1)C(=O)Nc1ccc(Cl)cc1	UHRF1 binding 54
Cc1ccc(C(=O)OCC(=O)NCc2ccccc2)s1	none
O=C1N(c2ccccc2)C(c2ccc(Cl)cc2)N2CCCN12 (stereo not drawn)	none
N#Cc1cccn1-c1nccc(-c2cccs2)n1	none
C=CCN1C(=O)C(CC(=O)O)S/C1=N/N=C/c1ccc(N(CC)CC)cc1 (stereo not drawn)	Neddylation inh active | Neddyl inh conf active
COC(=O)c1cc(COc2ccc3ccc(=O)oc3c2)c(C)o1	Neddylation inh active | Neddyl inh conf active
COc1ccc(OCC(=O)N/N=C/c2ccc(N(C)C)cc2)cc1	Neddylation inh active | Neddyl inh conf active
CC1CCc2c(sc(N)c2C(N)=O)C1 (stereo not drawn)	Neddylation inh active | Neddyl inh conf inactive
C/C(=C/c1[nH]c(N)[n+](CC2CC2)c1Cc1ccccc1)Cn1[nH]c(=O)n(-c2ccccc2)c1=O	none (no result: Rin1 Abl inh, Neddylation inh)
COC(=O)c1sccc1NC(=O)/C=C/c1ccc(Cl)cc1Cl	Neddylation inh active | Neddyl inh conf inactive
C#CCOC(=O)CCCNc1ccc([N+](=O)[O-])cc1[N+](=O)[O-]	none
Nn1c(SCC(=O)N2CCCCC2)nnc1-c1ccncc1	none
COc1ccc(OCCCC(=O)OC(C)C(=O)Nc2ccc(S(N)(=O)=O)cc2)cc1 (stereo not drawn)	LEDGF integ inh 35
O=C(Nc1cc2c3c(c1)CC(=O)N3CCC2)C1CC1	none
O=C(OCC(=O)N1CCCC1)c1c(Cl)ccc(Cl)c1Cl	none
COc1ccc(-c2cnc3c(NC(C)=O)cc(-c4cc(F)ccc4OC)cn23)cc1OC	Neddylation inh active | Neddyl inh conf inactive
COc1ccc(O)c(/C=N/NC(=O)CCC(=O)Nc2ccc(C)cc2)c1	none
CC(C)CNC(=O)OCc1cn(Cc2ccccc2)nn1	none (no result: Rin1 Abl inh, Neddylation inh)
COC(=O)c1ccc(COc2ccc3ccc(=O)oc3c2)o1	Neddylation inh active | Neddyl inh conf inactive
CC1CCN(C(=O)Nc2ccc3nsnc3c2)CC1	Neddylation inh active | Neddyl inh conf active
C[C@]12C(=O)N(c3cccc(Cl)c3)C(=O)N1[C@H]1c3ccccc3OC[C@@H]1[C@H]2c1ccccc1	none (no result: MBD2 DNA inh, UHRF1 binding, LEDGF integ inh, KLK7 zymogen act)
CC1CCCC(NC(=O)c2ccc(F)c(S(=O)(=O)N3CCOCC3)c2)C1C (stereo not drawn)	none
Clc1cccc(CSc2ncnc3sc4c(c23)CCCC4)c1	none (no result: Rin1 Abl inh, Neddylation inh)
COc1ccc(/C=C/C(=O)O)cc1S(=O)(=O)N1CCC(C)CC1	none
Cc1ccc(N(C(=O)Cn2nnc3ccccc32)C(C(=O)NCc2ccccc2)c2ccccn2)cc1 (stereo not drawn)	none
COc1ccc(/C(C)=N\Nc2nc(-c3ccccc3)cc(=O)[nH]2)cc1	Neddylation inh active | Neddyl inh conf inactive
NC(=O)CCC(=O)N1CCCC(C(=O)c2ccc3c4c(cccc24)CC3)C1 (stereo not drawn)	Neddylation inh active | Neddyl inh conf inactive
COc1ccc(CN2C(=NC(=O)C3CCCCC3)SC3CS(=O)(=O)CC32)cc1 (stereo not drawn)	none
COc1ccc2oc(C(=O)CCC(=O)O)c(N)c2c1	Neddylation inh active | Neddyl inh conf inactive
S=c1[nH]nc(-c2cc(-c3ccccc3)n[nH]2)n1/N=C/c1ccc(Cl)c(Cl)c1	Neddylation inh active | Neddyl inh conf inactive
COc1cccc(C(C(=O)NC2CCCC2)N2CCN(c3ncccc3C#N)CC2)c1OC (stereo not drawn)	none (no result: Rin1 Abl inh)
COc1ccc2oc(C(=O)NC3(C)CCS(=O)(=O)C3)c(C)c2c1 (stereo not drawn)	Neddylation inh active
CCn1nc(NC(=O)c2cccnc2)c2cc3ccccc3nc21	Neddylation inh active | Neddyl inh conf inactive
Cn1c(=O)c2nc(-c3ccccc3)c(-c3ccccc3)nc2n(C)c1=O	Neddylation inh active | Neddyl inh conf inactive
COC(=O)c1ccc(NC(=S)N2CCN(Cc3ccccc3OC)CC2)cc1	none
Cn1c2ccccc2c2c(C(=O)N3CCN(C(=O)c4ccco4)CC3)cn(C3CCCCC3)c(=O)c21	Neddylation inh active | Neddyl inh conf inactive
CCCCC1=CC2=CC(=O)C(C)(OC(=O)CC)C(=O)C2=CN1CCc1ccccn1 (stereo not drawn)	Neddylation inh active | Neddyl inh conf inactive
NC(=O)N/N=C\c1cc(Br)ccc1O	Neddylation inh active | Neddyl inh conf inactive
CC1CCc2c(sc(NC(=O)/C=C/c3cccs3)c2C(=O)O)C1 (stereo not drawn)	LEDGF integ inh 31

Screens: PubChem BioAssay, several laboratories
